# Reference: PubChem BioAssay (NCATS)
# Records with an inconclusive call do not appear. Calls of active or inactive are those of the source. Calls come from the whole dose curve.
# Tests used:
# [1] = Confirmatory qHTS to identify inhibitors of SARS-CoV-2 cell entry (AID 1645844); note: nearly all actives have a fitted effect of over 45% in size
# In short: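 Luminescence entry read-out after 48 h: spike-pseudotyped MLV particles (Wuhan-Hu-1, 19-aa C-terminal truncation) added to compound-pretreated (1 h) HEK293-ACE2 cells; Data were normalised to bald PP and spike PP wells.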
# [2] = Cytotoxicity counterscreen for inhibitors of SARS-CoV-2 cell entry (AID 1645845); details: outcome: dose series up to 57.1 µM unless noted; note: nearly all actives have a fitted effect of over 50% in size
# In short: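 ATP-content luminescence (ATPLite 1step, 15 min RT) read after 48 h compound exposure of Expi293F cells stably expressing human ACE2; normalized to cells-only wells and media-only wells.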
# [3] = VSVG counterscreen qHTS to identify inhibitors of SARS-CoV-2 cell entry (AID 1645847); note: nearly all actives have a fitted effect of over 65% in size
# In short: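 Expi293F/hACE2 cells, overnight plating; cpd 1 h, 37C/5% CO2; + VSV-G PP (MLV pseudotyping), 48 h; supernatant removed, Bright-Glo luciferase read. Norm: VSV-G PP and bald PP wells.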
# [4] = Primary qHTS to identify inhibitors of SARS-CoV-2 cell entry (AID 1645846); details: SARS-CoV-2 pseudovirus cell entry assay, luminescence; activity change, negative = inhibition: at 57.1 µM (top of the series) unless noted; note: nearly all actives have a fitted effect of over 45% in size
# In short: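 HEK293-ACE2 (Expi293F, stable hACE2), 1500 cells/well, o/n 37C; cpd 23 nL pin, 1 h; MLV-PP w/ SARS-CoV-2-S (Wuhan-Hu-1, Δ19 C-term); 48 h 37C; Bright-Glo luminescence; normalized vs S-PP and bald PP.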
# [5] = S16 Schwann cell PMP22 intronic element beta-lactamase assay (AID 624044); details: S16 rat Schwann cells, PMP22 element beta-lactamase FRET, 24 h; ratio activity, negative = inhibition: at 38.3 µM (top of the series) unless noted; note: nearly all actives have a fitted effect of over 15% in size
# In short: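 Beta-lactamase reporter under a PMP22 intronic regulatory element in stable S16 rat Schwann cells; 24 h compound exposure. 460 nm blue signal normalized between DMSO (0%) and potassium clavulanate, with 535 nm FRET tracking viability; curves classed by r2 and response.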
# Potency is the fitted concentration of half-maximal effect.
compound,measurement,setting,value
O=c1[nH]c([C@@H]2CCCN2)nc2c1oc1ccc(Cl)cc12,Potency,[1],5.41 µM (active)
same,Potency,[2],inactive
same,Potency,[3],7.64 µM (active)
O=C(O)c1ccccc1-c1ccc(/C=c2\sc3nc4cc(Br)cnc4n3c2=O)o1,Potency,[2],inactive
COc1cc2c3c(n(CCCn4ccnc4)c(=O)c2cc1OC)-c1cc2c(cc1C3=O)OCO2,Potency,[1],0.0482 µM (active)
same,"activity change, negative = inhibition",[4],-94.4%
same,Potency,[3],0.0607 µM (active)
C=CC(=O)Nc1cccc(Nc2nc(Nc3ccc(OCCOC)cc3)ncc2F)c1,Potency,[1],6.81 µM (active)
same,Potency,[2],inactive
same,Potency,[3],4.82 µM (active)
O=c1c(-n2ccnn2)c[nH]n1-c1cc(N2CCOCC2)ncn1,Potency,[1],4.82 µM (active)
same,Potency,[3],21.5 µM (active)
CNc1ncc2cc(-c3cc(NC(=O)NCCC(C)(C)C)c(F)cc3C)c(C)nc2n1,Potency,[2],inactive
CO[C@@H]1[C@@H](O)[C@H](O)[C@@H](n2c3c(Cl)cccc3c3c4c(c5c6cccc(Cl)c6[nH]c5c32)C(=O)NC4=O)O[C@H]1CO,Potency,[1],0.961 µM (active)
same,Potency,[4],1 µM (active)
Cc1[nH]c2ccc(F)cc2c1-c1nc2c3cccnc3c3ncccc3c2[nH]1,Potency,[1],0.555 µM (active)
same,Potency,[2],inactive
same,Potency,[3],1.75 µM (active)
O=S(=O)(Nc1ccc(-c2cccnc2)c2cccnc12)c1cccc(C(F)(F)F)c1,Potency,[2],14.1 µM (active)
COc1cc(N2CCC(N)CC2)ccc1Nc1ncc(Cl)c(-c2c[nH]c3ccccc23)n1,Potency,[2],31.6 µM (active)
C[C@H](NC(=O)CCC(F)(F)F)C(=O)N[C@@H]1C(=O)N(CCO)c2ncccc2-c2ccccc21,Potency,[2],inactive
CCOC(=O)C1=CCCCC1S(=O)(=O)Nc1ccc(F)cc1Cl (stereo unspecified),Potency,[2],inactive
C[C@@]12C(=O)OC(=O)[C@]1(C)[C@H]1CC[C@@H]2O1,Potency,[5],3.37 µM (active)
same,Potency,[1],4.82 µM (active)
same,Potency,[4],8.91 µM (active)
same,Potency,[3],3.04 µM (active)
O=C1NC(=O)[C@@H](c2c[nH]c3ccccc23)[C@H]1c1cn2c3c(cccc13)CCC2,Potency,[1],7.64 µM (active)
same,Potency,[3],1.52 µM (active)
Cc1c(NC(=O)OCC2COCCN2)cn2ncnc(Nc3ccc4c(cnn4Cc4cccc(F)c4)c3)c12 (stereo unspecified),Potency,[2],inactive
Nc1ncnc2c1C(=O)N(c1ccc(C3CCC(CC(=O)O)CC3)cc1)CCO2 (stereo unspecified),Potency,[2],inactive
O=c1[nH]nc2c3c(cccc13)NC(CN1Cc3ccccc3C1)=N2,Potency,[2],inactive
Cc1sc2c(c1C)C(c1ccc(Cl)cc1)=N[C@@H](CC(=O)Nc1ccc(OCCOCCOCCOCCNc3cccc4c3C(=O)N(C3CCC(=O)NC3=O)C4=O)cc1)c1nnc(C)n1-2 (stereo partly specified),Potency,[2],inactive
Nc1nc(-c2nn(Cc3ccccc3F)c3ncccc23)ncc1C1CC1,Potency,[1],5.41 µM (active)
same,Potency,[3],12.1 µM (active)
CC[C@]1(O)CC2CN(CCc3c([nH]c4ccccc34)[C@@](C(=O)OC)(c3cc4c(cc3OC)N(C)[C@H]3[C@@](O)(C(=O)OC)[C@H](OC(C)=O)[C@]5(CC)C=CCN6CC[C@]43[C@@H]65)C2)C1 (stereo partly specified),Potency,[1],0.0043 µM (active)
same,Potency,[3],0.0383 µM (active)
N#Cc1ccnc(N2C(=O)CC[C@H]2C(=O)N(c2cncc(F)c2)[C@H](C(=O)NC2CC(F)(F)C2)c2ccccc2Cl)c1,Potency,[2],inactive
COc1cc(F)ccc1-c1ncnc(Nc2cccc(CS(C)(=N)=O)c2)n1 (stereo unspecified),Potency,[1],3.83 µM (active)
same,Potency,[3],4.29 µM (active)
CC(=O)N1c2ccc(-c3ccc(C(=O)O)cc3)cc2[C@H](Nc2ccc(Cl)cc2)C[C@@H]1C,Potency,[2],inactive
O=C(CCCCCCC(=O)N/N=C/c1ccc(N(c2ccccc2)c2ccccc2)cc1)NO,Potency,[1],8.79 µM (active)
same,Potency,[4],3.16 µM (active)
same,Potency,[3],7.84 µM (active)
O=C1NC(=O)C(c2cnc3ccccn23)=C1c1cn2c3c(cc(F)cc13)CN(C(=O)N1CCCCC1)CC2,Potency,[1],2.15 µM (active)
same,Potency,[3],0.152 µM (active)
CCNC(=O)Nc1ccc(-c2nc3c(c(N4CCOC[C@@H]4C)n2)CCN(C2COC2)C3)cc1,Potency,[1],12.1 µM (active)
same,Potency,[4],10 µM (active)
Cn1ncc(Cl)c1-c1cc(C(=O)N[C@H](CN)Cc2cccc(F)c2)sc1Cl,Potency,[2],inactive
c1cc(Nc2cc(C3CC3)[nH]n2)nc(Nc2ccc3nc[nH]c3c2)n1,Potency,[1],0.192 µM (active)
same,Potency,[3],0.242 µM (active)
CCc1cc(C(N)=O)ccc1-n1nc(C(C)C)c2c(-n3cnc(-c4cnn(C)c4)c3)ccnc21,Potency,[1],10.8 µM (active)
same,Potency,[3],3.04 µM (active)
NC(=O)c1ccccc1Nc1ccnc(Nc2cccc(O)c2)n1,Potency,[1],9.61 µM (active)
same,Potency,[4],8.91 µM (active)
COc1ccc(-c2ccc3c(N4CCOC[C@@H]4C)nc(N4CCOC[C@@H]4C)nc3n2)cc1CO,Potency,[1],0.681 µM (active)
same,Potency,[4],1 µM (active)
same,Potency,[3],0.429 µM (active)
COc1ccc(-n2c(SCCCN3C(=O)c4cccc5cccc(c45)C3=O)nnc2-c2ccncc2)cc1,Potency,[2],inactive
COc1cc(OC)c(/C=C/S(=O)(=O)Cc2ccc(OC)c(OP(=O)(O)O)c2)c(OC)c1,Potency,[1],0.0175 µM (active)
same,Potency,[2],inactive
same,Potency,[3],0.0393 µM (active)
